This note sets out measurements from PubChem BioAssay (NCI).

Test systems include HCT-15 colon; HT29 colon; SNB-75 CNS; SNB-19 CNS; U251 CNS; PC-3 prostate; SK-MEL-5 melanoma; UACC-62 melanoma; LOX IMVI melanoma; SK-MEL-28 melanoma; SK-MEL-2 melanoma; EKVX NSCLC; SN12C renal; UO-31 renal; TK-10 renal; ACHN renal; CAKI-1 renal; A498 renal; CCRF-CEM leukemia; MOLT-4 leukemia.
Common to all, as to assay: NCI-60 one-dose screen, 48 h (100 = growth as untreated, 0 = no growth, -100 = all killed)
Holding throughout (conditions): 10 µM unless noted

The structures appear in SMILES notation. This is part of a sample that, as a whole, favours compounds with a hit. Of some 83,000 tested, about 20% had one in any assay.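 Percent growth is the endpoint: 0 to 100 indicates growth inhibition (40 means 60% inhibition), 0 means no net growth, and negative values indicate cell death.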 Unmarked numbers belong to inactive results. Activity calls are given as the source filed them. Rule for the calls: active = growth percent below 10; inactive = the rest.

On to `N#Cc1c(N2CCOCC2)nc(=S)[nH]c1-c1ccccc1`, for which the growth with HCT-15 colon was 86.6%; in the experiment on HT29 colon, 86.1%; in the experiment with SNB-75 CNS it was 15.1%; with SNB-19 CNS, 84.8%; in the experiment with U251 CNS, 78.5%; with PC-3 prostate it was 47%. Further, the growth in the experiment with SK-MEL-5 melanoma was 63%; in the experiment on UACC-62 melanoma, 43.6%; with LOX IMVI melanoma, 80%; in the experiment with SK-MEL-28 melanoma it was 79.6%; in the experiment on SK-MEL-2 melanoma it was 41.8%; in the experiment with EKVX NSCLC, 56.8%. Moreover, the growth in the experiment on SN12C renal is 73.7%; with UO-31 renal, 76.9%; in the experiment with TK-10 renal, 57.6%; in the experiment on ACHN renal it was 73.9%; in the experiment with CAKI-1 renal, 61.4%; in the experiment on A498 renal, 13.7%. For the same molecule, the values for the growth in the experiment on CCRF-CEM leukemia and in the experiment with MOLT-4 leukemia were 62.3% and 73.6%, respectively.
`CCCCc1oc2ccccc2c1C(=O)c1ccc(O)cc1`: the growth was 81.6% with HCT-15 colon; 103% in the experiment on HT29 colon; 62.4% in the experiment on SNB-75 CNS; 91.1% in the experiment on SNB-19 CNS; 85.8% with U251 CNS; 73% in the experiment with PC-3 prostate. Besides, the growth is 82.6% in the experiment with SK-MEL-5 melanoma; 69.1% in the experiment with UACC-62 melanoma; 82.7% in the experiment on LOX IMVI melanoma; 116% in the experiment on SK-MEL-28 melanoma; 99.8% in the experiment on SK-MEL-2 melanoma; 92.3% in the experiment on EKVX NSCLC. Besides, the growth in the experiment on SN12C renal is 71.2%; with UO-31 renal, 78.3%; with TK-10 renal, 101%; with ACHN renal, 88.8%; with CAKI-1 renal, 68.4%; with A498 renal, 90.9%. In addition, the growth in the experiment with CCRF-CEM leukemia was 51.9%.
As for `CCOC(=O)C1CCN(c2ccc(N3C[C@@H](CNCc4ccc(C(=N)N)cc4)OC3=O)cc2)CC1`, the growth with HCT-15 colon is 102%; in the experiment with HT29 colon, 105%; in the experiment on SNB-75 CNS, 83.8%; with SNB-19 CNS it was 98.9%; in the experiment on U251 CNS, 104%; with PC-3 prostate it was 94.4%. For the same molecule, the growth in the experiment with SK-MEL-5 melanoma is 103%; in the experiment with UACC-62 melanoma it was 97.3%; in the experiment on LOX IMVI melanoma, 96.4%; in the experiment with SK-MEL-28 melanoma it was 105%; in the experiment with SK-MEL-2 melanoma it was 112%; in the experiment on EKVX NSCLC, 99.4%. Moreover, the growth in the experiment with SN12C renal is 97.6%; in the experiment with UO-31 renal, 77.8%; in the experiment on TK-10 renal, 97.5%; with ACHN renal it was 102%; in the experiment on CAKI-1 renal, 89.4%; with A498 renal, 108%. In addition, the growth in the experiment with CCRF-CEM leukemia is 98.5%.
Turning to `Cc1ccc(/C=C(\C#N)C(=O)Nc2ncc(Cc3cc(Cl)ccc3Cl)s2)o1`, the growth in the experiment with HCT-15 colon was 59%; in the experiment with HT29 colon, 97%; in the experiment with SNB-75 CNS it was -0.376% (active); in the experiment on SNB-19 CNS, 27.6%; with U251 CNS, 32.2%; in the experiment on PC-3 prostate it was 38.8%. Moreover, the growth with SK-MEL-5 melanoma was 51.6%; in the experiment on UACC-62 melanoma, 6.39% (active); with LOX IMVI melanoma, 11.9%; in the experiment on SK-MEL-28 melanoma it was 88.9%; with SK-MEL-2 melanoma, 45.9%; in the experiment with EKVX NSCLC it was 60.4%. The growth in the experiment with SN12C renal is 58.9%; in the experiment with UO-31 renal, 31.7%; in the experiment on TK-10 renal, 44.1%; with ACHN renal, 45.4%; with CAKI-1 renal it was 23.7%; in the experiment on A498 renal it was 40.5%. Also, the growth with CCRF-CEM leukemia is 55.4%.
For the molecule `CCOC(=O)CSc1nc2sc3c(c2c(=O)n1-c1ccc([N+](=O)[O-])cc1)CCCCC3`, the growth in the experiment on HCT-15 colon is 85.1%; in the experiment with HT29 colon it was 78.6%; in the experiment with SNB-75 CNS it was 11%; in the experiment on SNB-19 CNS it was 78.8%; with U251 CNS, 53.5%; in the experiment with PC-3 prostate, 73.2%. In addition, the growth with SK-MEL-5 melanoma is 88.7%; with UACC-62 melanoma, 74.9%; in the experiment on LOX IMVI melanoma, 79.6%; in the experiment on SK-MEL-28 melanoma, 84.1%; in the experiment on SK-MEL-2 melanoma, 90.9%; with EKVX NSCLC, 82.8%. For the same molecule, the growth in the experiment with SN12C renal is 84.3%; with UO-31 renal, 71.4%; in the experiment with TK-10 renal, 84.7%; in the experiment on ACHN renal, 52.8%; with CAKI-1 renal it was 51.2%; with A498 renal, 85.3%. The growth with CCRF-CEM leukemia was 89%.
For `CCCCCCCCn1ccc2cc(NC(=O)Cn3cc(CN4CCC(C)CC4)nn3)ccc21`, the growth was -32.2% (active) in the experiment on HCT-15 colon; -66.9% (active) with HT29 colon; 79.1% in the experiment with SNB-75 CNS; -34.8% (active) in the experiment on SNB-19 CNS; -57.6% (active) with U251 CNS; 43% in the experiment on PC-3 prostate. Also, the growth is -23% (active) in the experiment with SK-MEL-5 melanoma; -77.8% (active) with UACC-62 melanoma; -85.3% (active) in the experiment on LOX IMVI melanoma; -86.9% (active) in the experiment with SK-MEL-28 melanoma; 50.3% in the experiment on SK-MEL-2 melanoma; 79% in the experiment on EKVX NSCLC. Further, the growth in the experiment on SN12C renal was 33.5%; in the experiment with UO-31 renal it was -87.7% (active); in the experiment on TK-10 renal, 80.7%; in the experiment with ACHN renal, 55.1%; in the experiment with CAKI-1 renal, 11.3%; in the experiment with A498 renal, 87.6%. In the experiment on CCRF-CEM leukemia, the growth was -12% (active).
On to `Cc1cscc(C)c1=S`, for which the growth is 9.4% (active) in the experiment with HCT-15 colon; 19.5% in the experiment on HT29 colon; 108% in the experiment on SNB-75 CNS; 100% in the experiment on SNB-19 CNS; 80% in the experiment with U251 CNS; 77% with PC-3 prostate. Also, the growth is 90.2% in the experiment with SK-MEL-5 melanoma; 90% in the experiment with UACC-62 melanoma; 70.4% in the experiment on LOX IMVI melanoma; 120% with SK-MEL-28 melanoma; 11.9% with SK-MEL-2 melanoma; 110% with EKVX NSCLC. The growth is 87.5% in the experiment with SN12C renal; 70.5% in the experiment on UO-31 renal; 92.4% in the experiment with TK-10 renal; -5.99% (active) with ACHN renal; 51.2% in the experiment on CAKI-1 renal; 128% in the experiment with A498 renal. The growth was 91.1% with CCRF-CEM leukemia and 81.2% in the experiment with MOLT-4 leukemia.
`COc1cc2ncnc(Nc3ccc(F)c(Cl)c3)c2cc1OCC(=O)N1CCN(c2ccc(F)cc2)CC1`: the growth in the experiment on HCT-15 colon was 92.7%; with HT29 colon, 86.7%; in the experiment with SNB-75 CNS, 91.2%; in the experiment on SNB-19 CNS, 83.6%; with U251 CNS, 107%; with PC-3 prostate, 94.6%. For the same molecule, the growth in the experiment with SK-MEL-5 melanoma was 98.2%; with UACC-62 melanoma, 87.9%; in the experiment on LOX IMVI melanoma, 93.3%; with SK-MEL-28 melanoma, 98.4%; in the experiment with SK-MEL-2 melanoma, 97.5%; with EKVX NSCLC, 78.3%. Moreover, the growth in the experiment on SN12C renal is 88.2%; in the experiment with UO-31 renal it was 44.5%; in the experiment with TK-10 renal, 38.2%; in the experiment with ACHN renal, 45.9%; in the experiment with CAKI-1 renal, 44.8%; in the experiment on A498 renal it was 72.5%. The values for the growth in the experiment on CCRF-CEM leukemia and with MOLT-4 leukemia were 113% and 85.8%, respectively.
